# Shown are actives, neighbours in structure and some others; about 10% of the full set was active somewhere.
# HEK293 tox: Cytotoxic Profiling in HEK 293 Cell Line of Diverse Libraries Using Quantitative High-Throughput Screening; 94,000 tested, 6.6% active; Potency, µM (top dose mostly 115 µM), without a hit: at the highest dose activity change, negative = cytotoxicity, hits mostly inhibitors; HEK 293 viability, ATP luminescence (CellTiter-Glo), 48-72 h; AID 1345083, 2018; also: nearly all actives have a fitted effect of over 60% in size
#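 qHTS cytotoxicity; HEK 293, 250 cells/well; compound pinned; 48 or 72 hr, 37 degree Celsius, 5% CO2, 95% humidity; CellTiter-Glo, 10 min RT; luminescence (ATP).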
# Luciferase inh: Firefly luciferase inhibition profiling of diverse chemical library using quantitative high-throughput screening; Luciferin 4-monooxygenase (Photinus pyralis), P08659; purified P. pyralis luciferase, luminescence, biochemical; Potency, µM (doses to about 115 µM), most hits filed as inhibitors; 76,000 tested, 2.5% active; AID 1347043, 2019; also: nearly all actives have a fitted effect of over 65% in size
#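 Inhibitors were tested against purified firefly luciferase in a biochemical, low-substrate format (both substrates at 10uM) and luminescence measured with a CCD imager.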
# NPR1 antag: Natriuretic polypeptide receptor (hNpr1) antagonism - Primary qHTS; Potency, µM (doses to about 46.3 µM), for the others: top-dose activity change, negative = inhibition, most hits filed as inhibitors; 76,000 tested, 1.6% active; HEK293 hNpr1 GloSensor cGMP, ANP-stimulated luminescence; calls by dose curve; also: nearly all actives have a fitted effect of over 60% in size
#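 Compound pre-incubated 30 min at room temperature on GloSensor-loaded HEK293 cells stably carrying hNpr1 and the pGS-40F cGMP biosensor. Stimulation uses hNppA at 0.1 nM final; luminescence is taken at baseline and 20 min post-agonist.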
# 3T3 cytotox: Cytotoxic Profiling in NIH 3T3 Cell Line of Diverse Libraries Using Quantitative High-Throughput Screening; NIH 3T3 viability, CellTiter-Glo ATP luminescence, 48-72 h; Potency, µM (top dose mostly 96.7 µM), for the others: at the top dose activity change, negative = cytotoxicity, hits mostly inhibitors; 94,000 tested, 4.3% active; AID 1345082, 2018; also: nearly all actives have a fitted effect of over 55% in size
#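 Mouse fibroblast NIH 3T3 cells, 400 per well, received compound via pintool and were incubated for 48 or 72 hr prior to CellTiter-Glo ATP luminescence measurement.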
# GPT2 inhibitor: Primary qHTS assay for inhibitors of Glutamate pyruvate transaminase 2 (GPT2); Potency, µM (highest dose often 57.7 µM), for inactives: at the highest dose activity change, negative = inhibition, usual class: inhibitors; 100,000 tested, 0.25% active; Alanine aminotransferase 2 (Homo sapiens), Q8TD30; Recombinant GPT2, coupled pyruvate oxidase/HRP Amplex Red fluorescence; AID 1671188, 2021; also: nearly all actives have a fitted effect of over 60% in size
#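 GPT2 10ng/uL, a-KG 250uM, L-Ala 2mM, HEPES pH7.5 + 0.0001% Tween; 30 min RT. Then Amplex mix (PO/HRP/ThPP), 30 min RT dark, fluorescence. AOA 50uM used as positive control.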
# Starred values were filed as active, the others as inactive; i = inactive; ? = inconclusive; . = no result given; [ ] = dose if it differs, or a comment. Unless noted, calls follow the shape of the dose curve; as a rule, active = well fitted curve in the direction sought with a large enough effect; inconclusive = small, poorly fitted or top-dose-only effect, or another doubt; inactive = no such curve, though single readings can be large; an effect the other way counts as inactive or inconclusive. % is scaled to controls: 0 for no effect and ±100 for the full control effect; potency is read from the fitted curve at half-maximal effect.
SMILES,HEK293 tox,Luciferase inh,NPR1 antag,3T3 cytotox,GPT2 inhibitor
COC1C(=O)N(CC2CC2)C12CCN(C(=O)c1cccs1)CC2 (stereo not given),i,.,.,i,i
O=C(NC(c1ccccc1)c1ccccc1)c1cnc2c(c1)N(C(=O)Cc1ccc(O)cc1)CCC2,-30%,i,-8%,?,?
O=C(NCc1ccccc1)c1nc2sccn2c1-c1ccc(C(F)(F)F)cc1,40µM*,.,.,?,-12%
COc1cccc(NC(=O)c2ccnc(-c3nnc4ccc(N(C)C)nn34)c2)c1,?,i,-1%[70.6 µM],32µM*,4%[88.5 µM]
CC1CCN(c2ncnc3c2CN(c2ccccc2)C(=O)N(C)C3)C1 (stereo not given),-22%[172 µM],i,4%[70.6 µM],-22%[138 µM],i
CC(C)Oc1cc(-c2ccc(C(C)N3CCOCC3)cc2)nc(N)n1 (stereo not given),?,35µM*,1%,?,i
Cc1ccc(CNC(=O)CCC2CCCN(S(=O)(=O)c3ccccc3F)C2)o1 (stereo not given),?,.,.,-24%,-11%
CC1=NS(=O)(=O)N(Cc2ccccc2)C=C1C(=O)OCc1nc(-c2cccs2)no1,?,i,-20%,?,2%
COc1ccc(-c2cccc(CN)c2)cc1,?,.,.,?,-10%[88.5 µM]
COc1ccc(OC2CCN(C3CCCC3)CC2)c(C(=O)NCCCN2CCCC2=O)c1,-22%,i,2%,-12%,i
CN(C)c1ccc2ncc(Nc3ccccc3-c3ccccc3)n2n1,63µM*,?,-6%[70.6 µM],28µM*,i
CC1Oc2ccc(NC(=O)c3cccc(F)c3)cc2CN(Cc2ccc3c(c2)OCO3)C1=O (stereo not given),40µM*,i,-25%,?,i
COc1ccc(F)cc1-c1ccc(CN2CCC(N[S+](=O)([O-])c3ccc(NC(C)=O)cc3)C2)cc1 (stereo not given),14µM*,.,.,?,.
OCC1CN(Cc2ccc(Br)cc2)CC12CCNCC2 (stereo not given),40µM*,i,-5%,40µM*,-10%
COCc1ccc(CN2CCC(Oc3ccc(C(=O)NC4CCCC4)cc3Cl)CC2)o1,35µM*,i,-17%,?,1%
O=C1c2c(nc(COc3cc(F)cc(F)c3)n2Cc2ccccc2)NCCN1Cc1ccccc1F,?,i,-19%,25µM*,-5%
COc1cccc(-c2cc3c(ccn3CC3CCN(C)CC3)c(N3CCOCC3)n2)c1,63µM*,i,0%[70.6 µM],25µM*,-26%[88.5 µM]
COC(=O)[C@@H]1Cc2c([nH]c3ccccc23)[C@H]2C[C@@H](NCCO)C[C@@H](c3ccccc3F)N21,40µM*,i,-15%[70.6 µM],28µM*,1%[88.5 µM]
COc1cccc(-c2nnnn2[C@H]2CO[C@H]3[C@@H]2OC[C@@H]3NC(=O)c2ccc(N(C)C)cc2)c1,?,?,16µM*,?,3%
CC(C)c1cccc(NC(=O)c2ccc(CN3C(=O)NC4(CCOCC4)C3=O)cc2)c1,?,40µM*,11µM*,-15%,i
Cc1[nH]nc(CCC(=O)N2CCC3(CCCN(CC(C)(C)C)C3)C2)c1C (stereo not given),-11%,i,3%,-24%,-31%

# Screens deposited in PubChem by National Center for Advancing Translational Sciences (NCATS).
